Results published in PubChem BioAssay (NCATS).
Results filed as inconclusive are left out. Where a call stands in place of a potency, no number is given. Calls of active or inactive are those of the source. The call rests on the fitted dose curve; in most records, active means well fitted curve in the direction sought with a large enough effect; inconclusive means small, poorly fitted or top-dose-only effect, or another doubt; inactive means no such curve, though single readings can be large; an effect the other way counts as inactive or inconclusive.

Target: ATP-dependent 6-phosphofructokinase (Trypanosoma brucei brucei) (UniProt O15648)
Sequence (O15648 whole entry, looked up): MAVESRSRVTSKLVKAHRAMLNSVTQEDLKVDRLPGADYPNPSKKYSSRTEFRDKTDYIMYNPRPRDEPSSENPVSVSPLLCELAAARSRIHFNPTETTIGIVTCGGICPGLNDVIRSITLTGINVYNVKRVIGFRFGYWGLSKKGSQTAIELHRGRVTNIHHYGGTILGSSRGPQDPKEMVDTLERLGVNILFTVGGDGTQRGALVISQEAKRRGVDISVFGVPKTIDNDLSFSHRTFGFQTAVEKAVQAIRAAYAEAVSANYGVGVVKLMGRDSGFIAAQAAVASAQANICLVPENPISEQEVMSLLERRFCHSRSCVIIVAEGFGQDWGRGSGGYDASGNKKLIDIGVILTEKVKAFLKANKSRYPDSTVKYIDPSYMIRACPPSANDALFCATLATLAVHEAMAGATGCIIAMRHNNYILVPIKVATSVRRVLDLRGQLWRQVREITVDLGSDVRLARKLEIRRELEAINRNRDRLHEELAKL
Assay: qHTS Assay to Find Inhibitors of T. brucei phosphofructokinase: hit validation (AID 492961);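 further: luminescence reports ADP formed as PFK phosphorylates fructose-6-phosphate with ATP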
Details: T. brucei PFK, ADP-Glo luminescence; series mostly up to 51.4 µM
Procedure, shortened: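 In this biochemical qHTS validation, titrated compounds were tested against 1.25 nM PFK with 0.1 mM ATP and 0.5 mM F6P. Percent activity came from controls lacking or containing enzyme.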

Structure (SMILES) | outcome
c1ccc(OCc2ccc(CCCN3CCOCC3)cc2)cc1 | inactive
Nc1ccc(C(=O)Nc2ccccc2N)cc1 | inactive
Cc1c(C)n(CCN(C)C)c2ccc(C(=O)OCCN(C)C)cc12 | inactive
Cc1ccc(O)c2ncccc12 | inactive
O=C1c2ccccc2C(=O)C1c1ccccc1 | inactive
COc1cc(-c2ccc(=O)[nH]n2)ccc1OC(F)F | inactive
COc1ccc(/C=C/C(=O)c2ccc(OC)cc2OC)cc1 | inactive
COc1ccc(C2C(=O)c3ccccc3C2=O)cc1 | inactive
CCCCOc1cc(C(=O)NCCN(CC)CC)c2ccccc2n1 | inactive
CC(O)(P(=O)(O)O)P(=O)(O)O | inactive
CCOc1ccc2nc3cc(N)ccc3c(N)c2c1 | inactive
O=C(COc1ccc(Cl)cc1)N1CCN(Cc2ccc3c(c2)OCO3)CC1 | inactive
Cc1ccc(C(=O)C(C)CN2CCCCC2)cc1 (centres undefined) | inactive
Cc1c(C(N)=O)cc([N+](=O)[O-])cc1[N+](=O)[O-] | inactive
COc1cc(OC)cc(OC)c1 | inactive
OC(CCN1CCCCC1)(c1ccccc1)c1ccccc1 | inactive
NCCC(O)(P(=O)(O)O)P(=O)(O)O | inactive
CCC(=O)c1c(O)cc(O)cc1O | inactive

Structure (SMILES) | outcome
CN1CCC[C@@H]1c1cccnc1 | inactive
Oc1ccc(Cl)c2cccnc12 | inactive
c1ccc(CNCCNCc2ccccc2)cc1 | inactive
Clc1ccc2c(c1)CCc1cccnc1C2=C1CCNCC1 | inactive
CCCCCCCCCCOCC(O)CN (centres undefined) | inactive
CC(C)=CCC1C(=O)N(c2ccccc2)N(c2ccccc2)C1=O | inactive
CN1CCN(CCCN2c3ccccc3Sc3ccc(S(=O)(=O)N(C)C)cc32)CC1 | inactive
CCN(CC)CCOC(=O)C(c1ccccc1)C1CCCCC1 (centres undefined) | inactive
CN(C)CCCOc1nn(Cc2ccccc2)c2ccccc12 | inactive
CC(C)(C(=O)c1cccnc1)c1cccnc1 | inactive
CCN(CCCc1ccccc1)CCCc1ccccc1 | inactive
Cc1cccc(C)c1NC(=O)CN1CCN(CCCC(c2ccc(F)cc2)c2ccc(F)cc2)CC1 | inactive
CN(C)C(=S)SC(=S)N(C)C | inactive
COc1cc(C(=S)N2CCOCC2)cc(OC)c1OC | inactive
C[C@@H]1C[C@H]2[C@@H]3CCC4=CC(=O)C=C[C@]4(C)[C@@]3(F)[C@@H](O)C[C@]2(C)[C@H]1C(=O)CO | inactive
Cc1c(F)c(N2CCNC(C)C2)cc2c1c(=O)c(C(=O)O)cn2C1CC1 (centres undefined) | inactive
O=C1OCCN1/N=C/c1ccc([N+](=O)[O-])o1 | inactive

Target: Ubiquitin carboxyl-terminal hydrolase 1 (Homo sapiens) (UniProt O94782)
Sequence (O94782 whole entry, looked up): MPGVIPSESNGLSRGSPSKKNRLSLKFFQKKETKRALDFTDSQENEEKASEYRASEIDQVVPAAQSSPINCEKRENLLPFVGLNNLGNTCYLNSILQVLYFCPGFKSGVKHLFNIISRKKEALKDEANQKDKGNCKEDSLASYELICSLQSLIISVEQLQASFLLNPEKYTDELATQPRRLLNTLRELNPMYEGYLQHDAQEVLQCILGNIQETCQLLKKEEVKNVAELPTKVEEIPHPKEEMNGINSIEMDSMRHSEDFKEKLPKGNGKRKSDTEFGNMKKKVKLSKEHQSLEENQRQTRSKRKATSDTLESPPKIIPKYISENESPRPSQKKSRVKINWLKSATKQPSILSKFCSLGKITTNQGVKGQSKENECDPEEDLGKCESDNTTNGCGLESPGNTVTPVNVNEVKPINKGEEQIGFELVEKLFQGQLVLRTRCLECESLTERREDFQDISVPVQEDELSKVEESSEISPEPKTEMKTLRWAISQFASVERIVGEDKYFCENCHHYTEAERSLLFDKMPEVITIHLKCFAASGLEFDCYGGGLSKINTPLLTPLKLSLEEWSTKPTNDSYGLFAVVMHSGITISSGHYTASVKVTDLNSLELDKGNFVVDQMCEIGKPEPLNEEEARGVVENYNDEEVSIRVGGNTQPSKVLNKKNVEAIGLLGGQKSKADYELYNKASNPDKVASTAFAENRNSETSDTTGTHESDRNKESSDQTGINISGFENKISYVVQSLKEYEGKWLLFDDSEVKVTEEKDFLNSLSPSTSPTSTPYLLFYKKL
Assay: Inhibitors of USP1/UAF1: Pilot qHTS (AID 504865); further: nearly all actives have a fitted effect of over 35% in size; further: potency means the concentration at half of the fitted maximal effect
Details: purified USP1/UAF1, Ub-rhodamine cleavage fluorescence; series mostly up to 114 µM
Procedure, shortened: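 Deubiquitinase activity followed as kinetic rhodamine fluorescence release from 150 nM Ub-Rho. 1 nM USP1/UAF1 with compound, after 15 min room-temperature preincubation, in HEPES pH 7.8 buffer containing TCEP, EDTA, BSA and Tween-20.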

Structure (SMILES) | Potency
c1ccc(OCc2ccc(CCCN3CCOCC3)cc2)cc1 | inactive
Nc1ccc(C(=O)Nc2ccccc2N)cc1 | inactive
Cc1c(C)n(CCN(C)C)c2ccc(C(=O)OCCN(C)C)cc12 | inactive
Cc1ccc(O)c2ncccc12 | inactive
O=C1c2ccccc2C(=O)C1c1ccccc1 | inactive
COc1cc(-c2ccc(=O)[nH]n2)ccc1OC(F)F | inactive
COc1ccc(/C=C/C(=O)c2ccc(OC)cc2OC)cc1 | inactive
COc1ccc(C2C(=O)c3ccccc3C2=O)cc1 | inactive
CCCCOc1cc(C(=O)NCCN(CC)CC)c2ccccc2n1 | inactive
CC(O)(P(=O)(O)O)P(=O)(O)O | inactive
CCOc1ccc2nc3cc(N)ccc3c(N)c2c1 | 50.1 µM (active)
O=C(COc1ccc(Cl)cc1)N1CCN(Cc2ccc3c(c2)OCO3)CC1 | inactive
Cc1ccc(C(=O)C(C)CN2CCCCC2)cc1 (centres undefined) | inactive
Cc1c(C(N)=O)cc([N+](=O)[O-])cc1[N+](=O)[O-] | inactive
COc1cc(OC)cc(OC)c1 | inactive
OC(CCN1CCCCC1)(c1ccccc1)c1ccccc1 | inactive
NCCC(O)(P(=O)(O)O)P(=O)(O)O | inactive

Structure (SMILES) | Potency
CCC(=O)c1c(O)cc(O)cc1O | inactive
CN1CCC[C@@H]1c1cccnc1 | inactive
Oc1ccc(Cl)c2cccnc12 | inactive
c1ccc(CNCCNCc2ccccc2)cc1 | inactive
Clc1ccc2c(c1)CCc1cccnc1C2=C1CCNCC1 | inactive
CCCCCCCCCCOCC(O)CN (centres undefined) | inactive
CC(C)=CCC1C(=O)N(c2ccccc2)N(c2ccccc2)C1=O | inactive
CN1CCN(CCCN2c3ccccc3Sc3ccc(S(=O)(=O)N(C)C)cc32)CC1 | inactive
CCN(CC)CCOC(=O)C(c1ccccc1)C1CCCCC1 (centres undefined) | inactive
CN(C)CCCOc1nn(Cc2ccccc2)c2ccccc12 | inactive
CC(C)(C(=O)c1cccnc1)c1cccnc1 | inactive
CCN(CCCc1ccccc1)CCCc1ccccc1 | inactive
CN(C)C(=S)SC(=S)N(C)C | inactive
COc1cc(C(=S)N2CCOCC2)cc(OC)c1OC | inactive
C[C@@H]1C[C@H]2[C@@H]3CCC4=CC(=O)C=C[C@]4(C)[C@@]3(F)[C@@H](O)C[C@]2(C)[C@H]1C(=O)CO | inactive
Cc1c(F)c(N2CCNC(C)C2)cc2c1c(=O)c(C(=O)O)cn2C1CC1 (centres undefined) | inactive
O=C1OCCN1/N=C/c1ccc([N+](=O)[O-])o1 | inactive
